Reference: PubChem BioAssay AID1220 (Sanford-Burnham Center for Chemical Genomics, 2008)
Out of some 190,000 compounds screened, about 1,300 (0.68%) were called active. Cut-off read from the data, not from the text of the source: active = inhibition above about 50%; inactive = the rest. The full list was thinned out, with actives kept by preference.

Target: Mannose-6-phosphate isomerase (Homo sapiens) (UniProt P34949)
Experiment: MPI inhibition at elevated mannose 6-phosphate – biochemical, fluorescence intensity, high mannose 6-phosphate, primary screen (AID 1220)
Conditions: recombinant PMI enzyme, coupled fluorescence intensity; at 20 µM; active compounds read high

Mannose-6-phosphate isomerase (Homo sapiens), sequence (P34949 whole entry, looked up): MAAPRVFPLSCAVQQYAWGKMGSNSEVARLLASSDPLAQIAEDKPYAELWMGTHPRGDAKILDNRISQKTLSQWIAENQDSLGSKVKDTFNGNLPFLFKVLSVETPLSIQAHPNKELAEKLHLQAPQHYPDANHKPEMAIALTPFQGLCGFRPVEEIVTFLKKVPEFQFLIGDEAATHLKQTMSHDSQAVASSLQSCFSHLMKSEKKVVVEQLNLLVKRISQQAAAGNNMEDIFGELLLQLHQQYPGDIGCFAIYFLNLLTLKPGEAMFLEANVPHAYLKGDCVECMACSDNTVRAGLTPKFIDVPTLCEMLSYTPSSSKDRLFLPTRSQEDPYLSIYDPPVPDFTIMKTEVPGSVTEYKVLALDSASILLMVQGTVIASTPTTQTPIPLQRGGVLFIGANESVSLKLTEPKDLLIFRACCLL

SMILES | inhibition
Cc1ccc(C)c(C(=O)COc2ccc(C)nc2[N+](=O)[O-])c1 | 18.4% (inactive)
Cc1nc2sc(C(c3ccccc3)N3CCOCC3)c(O)n2n1 (stereo not given) | 3.4% (inactive)
Cc1ccc(N=Cc2sccc2C)cc1C | 8.8% (inactive)
COc1ccc(OC)c(S(=O)(=O)Nc2ccccc2SC)c1 | 57.1% (active)
CCOC(=O)N1CCN(C(=O)c2ccc(CN(c3ccccc3)S(C)(=O)=O)cc2)CC1 | -4.3% (inactive)
NS(=O)(=O)c1ccc(CCNC(=O)c2ccc(S(=O)(=O)N3CCCCC3)cc2)cc1 | -2.8% (inactive)
CC(=O)c1cc2cc(O)ccc2o1 | 1.7% (inactive)
CCCCNC(=O)c1ccc(N2CCC3(CC2)OCCO3)c([N+](=O)[O-])c1 | 2.4% (inactive)
Oc1ccc(Br)cc1/C=N/Nc1nc(N2CCCCC2)nc(N2CCOCC2)n1 | 20% (inactive)
O=C(Cc1cccc2ccccc12)NCCOc1ccccc1F | 23.4% (inactive)
Cc1ccc(O)c(N=Cc2cccs2)c1 | 65.7% (active)
COc1cc(/C=C/C(=O)N2CCCc3ccccc32)cc(OC)c1OC | -12.4% (inactive)
O=C(/C=C/c1cccc(OCc2ccccc2)c1)c1cccnc1 | -18.2% (inactive)
CC(=O)c1ccccc1OC(=O)CCN1C(=O)C2C3C=CC(C4CC34)C2C1=O (stereo not given) | 59.3% (active)
CCOc1ccccc1-c1nc(-c2ccc(NC(=O)Cc3ccc(OC)cc3)cc2)no1 | -5.8% (inactive)
O=C(NC1CCN(S(=O)(=O)c2ccccc2)CC1)C1CCCCC1 | 7.7% (inactive)
O=c1c2cc(NC(=S)NCc3cccnc3)ccc2nc2n1CCCCC2 | 1.2% (inactive)
CC(CC(C)C(=O)Nc1ccccc1C(C)(C)C)C(=O)O (stereo not given) | -12.3% (inactive)
CN(C)c1cccc2c1C(=O)c1ccccc1C2=O | 55.7% (active)
O=S(=O)(NCc1ccc(F)cc1)c1cccc(S(=O)(=O)N2CCOCC2)c1 | -0.5% (inactive)

SMILES | inhibition
O=C(/C=C\c1ccco1)Oc1cccc2cccnc12 | 34.3% (inactive)
COc1ccc(NC(=O)CC2C(=O)N(C)C(=S)N2CCc2ccccc2F)cc1 (stereo not given) | 8.1% (inactive)
CCOC(=O)C1=C(C)OC(N)=C(C#N)C1c1ccc(C)o1 (stereo not given) | -3.7% (inactive)
Cc1ccc(NC2=C(NCCO)C(=O)c3ccccc3C2=O)cc1 | 47.8% (inactive)
C#CCNC(=O)C1=C[C@H](c2csc3ccccc23)C[C@H](OCCCCO)O1 | 30.3% (inactive)
Cc1ccc(S(=O)(=O)N2CCN(c3ccc([N+](=O)[O-])c4cccnc34)CC2)cc1 | 20.2% (inactive)
Cc1ccn2cc(C(=O)Nc3ccc4c(c3)OCCO4)nc2c1 | 8.6% (inactive)
Cc1onc(-c2ccccc2)c1C(=O)Oc1cccnc1 | -0.5% (inactive)
CC(C)(C)NC(=S)Nc1cccc(C(F)(F)F)c1 | 2.1% (inactive)
Nc1cc(-c2ccc(Br)cc2)nn1S(=O)(=O)c1cccc2nsnc12 | 11.3% (inactive)
O=c1[nH]c2ccccc2n2cnnc12 | -5.9% (inactive)
CCCCC(=O)Nc1cc(OC)c(NC(=O)C2CCCCC2)cc1OC | 2.5% (inactive)
COc1ccc(CCN(Cc2cc3cc(C)cc(C)c3nc2Cl)C(=O)C2CC2)cc1 | 15.7% (inactive)
O=c1c(-c2ccccc2)nc(-c2ccccc2)cn1O | 3.4% (inactive)
CCC(=C(c1ccc(OC)cc1)c1ccc(OC)cc1)c1cn(CC(O)CN2CCN(C)CC2)c2ccccc12 (stereo not given) | -5.7% (inactive)
Cc1ccc(C(=O)OCC(=O)Nc2ccccc2)cc1NC(=O)c1ccco1 | -0.6% (inactive)
COc1ccc(C2CC(=O)N3CN(c4ccc(C)c(Cl)c4)CSC3=C2C#N)cc1OC (stereo not given) | -27.1% (inactive)
CC(=O)Nc1ccc(NS(=O)(=O)c2cc(C)sc2C)cc1 | 61.6% (active)
Cc1ccc(C)c(N=Cc2cc3c(cc2[N+](=O)[O-])OCO3)c1 | 41.6% (inactive)
Cc1ccccc1NC1=C/C(=N\S(=O)(=O)c2cccs2)c2ccccc2C1=O | 17.2% (inactive)

SMILES | inhibition
O=C(NCC1CCCO1)C(c1ccc(F)cc1)N(CC1CCCO1)C(=O)c1ccc(-c2ccccc2)[nH]1 (stereo not given) | -8.3% (inactive)
O=C(O)c1cccc(N2C(=O)c3cccc(Oc4ccc(Cl)cc4)c3C2=O)c1 | -8.6% (inactive)
CN1C=CC2=C(C#N)C(N)C(C#N)(C#N)[C@H](c3ccccc3)[C@H]2C1 (stereo not given in full) | 61% (active)
COc1ccc(-n2c(C(C)n3nc(C)c([N+](=O)[O-])c3C)n[nH]c2=S)cc1 (stereo not given) | -11.8% (inactive)
Cc1nnc(SCC(=O)N2CCN(S(=O)(=O)c3ccccc3)CC2)n1Cc1ccccc1 | 57.8% (active)
O=C(COC(=O)Cc1ccccc1[N+](=O)[O-])NC1CCCC1 | 55.4% (active)
COc1cc(OC)c(C2CC(=O)N3CN(c4ccccc4C)CSC3=C2C#N)cc1OC (stereo not given) | -1.4% (inactive)
COc1cc(C)ccc1OCCOCCOc1cccc2ccc(C)nc12 | 8.5% (inactive)
Cc1cc(C)n(C(=O)CSc2nnc(SCC(=O)n3nc(C)cc3C)s2)n1 | -11.7% (inactive)
COc1cc(-c2nc3ccccn3c2/N=C/c2cccc(OC)c2O)ccc1O | 61.6% (active)
CCOc1cc(NC(=O)CCl)c(OCC)cc1NC(C)=O | 20.4% (inactive)
O=C(NC(=S)Nc1ccc2c(c1)C(=O)c1ccccc1C2=O)c1ccc(F)cc1 | -25.8% (inactive)
Cc1ccc(NCCC(=O)c2cccc([N+](=O)[O-])c2)cc1 | 39.2% (inactive)
CC(C)c1ccc2oc(-c3cc(N)ccc3O)nc2c1 | -12.6% (inactive)
COCC(C)NC(=O)C(C)Oc1ccccc1 (stereo not given) | -3.4% (inactive)
Cn1cc(/C=N\O)nc2c(=O)n(-c3ccccc3)c(=O)nc1-2 | 56.5% (active)
Cc1ccc(NC(=O)Nc2cccn(Cc3c(F)cccc3Cl)c2=O)cc1 | 55.7% (active)
O=C(CCN1CCOCC1)c1ccc(Cl)cc1 | 26.3% (inactive)
FC(F)(F)c1ccc(N2CCOCC2)c(NC2=NCCCCC2)c1 | 2.9% (inactive)
O=C(CCc1ccc(S(=O)(=O)NCCc2ccccc2)cc1)Nc1ccc2c(c1)OCCO2 | -3.2% (inactive)
